Drawing on ChEMBL document CHEMBL1961873, “Compounds: GSK PKIS; Assays: Nanosyn kinase panel” (2012), this text covers inhibition for one compound.

In experiment [1] the target is Protein kinase C gamma type (Homo sapiens) (UniProt P05129). The settings on record: at 1 µM.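 Also: each value is an averaged percent inhibition of the enzyme.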
In experiment [2] the target is T1, Protein kinase C iota type (Homo sapiens) (UniProt P41743).
T1 sequence (whole entry): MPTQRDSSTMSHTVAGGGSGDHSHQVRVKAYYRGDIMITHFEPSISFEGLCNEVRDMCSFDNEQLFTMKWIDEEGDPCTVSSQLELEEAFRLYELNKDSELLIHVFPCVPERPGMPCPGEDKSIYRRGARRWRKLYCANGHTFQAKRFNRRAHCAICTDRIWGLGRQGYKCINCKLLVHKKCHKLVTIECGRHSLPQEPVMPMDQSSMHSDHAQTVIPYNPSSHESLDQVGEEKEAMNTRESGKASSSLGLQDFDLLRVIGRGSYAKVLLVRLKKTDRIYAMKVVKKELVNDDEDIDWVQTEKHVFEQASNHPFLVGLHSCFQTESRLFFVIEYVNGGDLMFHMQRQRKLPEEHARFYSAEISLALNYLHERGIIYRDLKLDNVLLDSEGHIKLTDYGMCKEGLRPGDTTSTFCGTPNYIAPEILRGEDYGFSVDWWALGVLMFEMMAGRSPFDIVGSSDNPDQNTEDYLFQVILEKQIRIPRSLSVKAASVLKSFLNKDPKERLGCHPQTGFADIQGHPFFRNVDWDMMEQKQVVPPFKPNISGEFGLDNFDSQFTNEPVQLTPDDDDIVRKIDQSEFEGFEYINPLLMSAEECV
The note with it: at 0.1 µM.

The target of experiment [3] is T1, Protein kinase C iota type (Homo sapiens). The note with it: at 1 µM.
Experiment [4] deals with Protein kinase C theta type (Homo sapiens) (UniProt Q04759). The note with it: at 0.1 µM.
For experiment [5] the target is unchanged. The note with it: at 1 µM.
In experiment [6] the target is Protein kinase C beta type (Homo sapiens) (UniProt P05771). The settings on record: at 0.1 µM.
For experiment [7] the target is unchanged. The note with it: at 1 µM.
For experiment [8], the target named is T2, Serine/threonine-protein kinase D1 (Homo sapiens) (UniProt Q15139).
T2 sequence (whole entry): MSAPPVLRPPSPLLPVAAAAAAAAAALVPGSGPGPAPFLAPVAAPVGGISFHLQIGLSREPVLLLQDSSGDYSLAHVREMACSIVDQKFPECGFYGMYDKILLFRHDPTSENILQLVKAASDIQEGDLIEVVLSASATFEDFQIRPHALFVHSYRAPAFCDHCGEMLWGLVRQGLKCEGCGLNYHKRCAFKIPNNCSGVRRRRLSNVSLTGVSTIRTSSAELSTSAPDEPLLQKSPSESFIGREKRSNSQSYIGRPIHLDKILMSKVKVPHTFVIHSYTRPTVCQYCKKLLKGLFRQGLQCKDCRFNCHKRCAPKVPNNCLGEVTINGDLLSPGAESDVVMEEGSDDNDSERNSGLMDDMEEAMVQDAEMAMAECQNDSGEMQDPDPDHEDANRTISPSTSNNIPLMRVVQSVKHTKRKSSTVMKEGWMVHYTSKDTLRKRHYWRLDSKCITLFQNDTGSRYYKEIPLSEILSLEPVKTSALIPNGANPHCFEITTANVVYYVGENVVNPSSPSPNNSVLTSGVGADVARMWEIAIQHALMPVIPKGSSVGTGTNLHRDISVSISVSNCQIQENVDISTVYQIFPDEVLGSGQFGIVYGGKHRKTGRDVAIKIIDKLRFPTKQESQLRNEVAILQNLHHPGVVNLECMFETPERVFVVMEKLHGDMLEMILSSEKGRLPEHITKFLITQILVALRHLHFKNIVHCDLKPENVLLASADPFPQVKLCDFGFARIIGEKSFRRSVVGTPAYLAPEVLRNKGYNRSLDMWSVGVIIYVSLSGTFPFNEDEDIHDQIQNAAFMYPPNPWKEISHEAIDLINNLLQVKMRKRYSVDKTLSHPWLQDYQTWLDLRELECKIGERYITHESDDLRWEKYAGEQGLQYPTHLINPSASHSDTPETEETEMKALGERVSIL
The note with it: at 0.1 µM.

For experiment [9], the target named is T2, Serine/threonine-protein kinase D1 (Homo sapiens). The settings on record: at 1 µM.
Experiment [10] addresses T3, Serine/threonine-protein kinase D2 (Homo sapiens) (UniProt Q9BZL6).
T3 sequence (whole entry): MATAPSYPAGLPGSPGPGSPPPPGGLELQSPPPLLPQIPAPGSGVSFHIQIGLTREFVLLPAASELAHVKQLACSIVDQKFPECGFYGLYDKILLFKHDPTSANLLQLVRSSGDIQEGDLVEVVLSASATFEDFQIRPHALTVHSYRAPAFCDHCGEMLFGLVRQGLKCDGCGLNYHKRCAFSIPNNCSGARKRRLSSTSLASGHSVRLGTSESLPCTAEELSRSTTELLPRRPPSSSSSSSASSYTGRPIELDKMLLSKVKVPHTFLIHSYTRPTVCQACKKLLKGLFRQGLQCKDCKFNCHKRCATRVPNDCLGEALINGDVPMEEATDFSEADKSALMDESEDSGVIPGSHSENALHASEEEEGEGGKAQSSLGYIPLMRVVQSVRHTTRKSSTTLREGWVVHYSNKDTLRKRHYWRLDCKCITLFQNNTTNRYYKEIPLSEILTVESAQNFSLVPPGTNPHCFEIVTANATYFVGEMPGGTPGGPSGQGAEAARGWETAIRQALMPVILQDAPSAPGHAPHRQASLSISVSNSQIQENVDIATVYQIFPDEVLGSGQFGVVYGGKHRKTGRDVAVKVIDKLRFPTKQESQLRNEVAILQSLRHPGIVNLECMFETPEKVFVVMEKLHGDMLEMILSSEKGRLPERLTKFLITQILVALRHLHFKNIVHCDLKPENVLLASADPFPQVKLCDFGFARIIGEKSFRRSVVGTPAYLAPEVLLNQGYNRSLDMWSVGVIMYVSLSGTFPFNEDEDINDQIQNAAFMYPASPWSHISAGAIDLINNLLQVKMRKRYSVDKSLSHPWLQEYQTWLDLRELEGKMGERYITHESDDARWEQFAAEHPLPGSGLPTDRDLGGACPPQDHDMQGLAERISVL
The note with it: at 0.1 µM.

Experiment [11] has as its target T3, Serine/threonine-protein kinase D2 (Homo sapiens). The note with it: at 1 µM.
Experiment [12] deals with T4, Serine/threonine-protein kinase D3 (Homo sapiens) (UniProt O94806).
T4 sequence (whole entry): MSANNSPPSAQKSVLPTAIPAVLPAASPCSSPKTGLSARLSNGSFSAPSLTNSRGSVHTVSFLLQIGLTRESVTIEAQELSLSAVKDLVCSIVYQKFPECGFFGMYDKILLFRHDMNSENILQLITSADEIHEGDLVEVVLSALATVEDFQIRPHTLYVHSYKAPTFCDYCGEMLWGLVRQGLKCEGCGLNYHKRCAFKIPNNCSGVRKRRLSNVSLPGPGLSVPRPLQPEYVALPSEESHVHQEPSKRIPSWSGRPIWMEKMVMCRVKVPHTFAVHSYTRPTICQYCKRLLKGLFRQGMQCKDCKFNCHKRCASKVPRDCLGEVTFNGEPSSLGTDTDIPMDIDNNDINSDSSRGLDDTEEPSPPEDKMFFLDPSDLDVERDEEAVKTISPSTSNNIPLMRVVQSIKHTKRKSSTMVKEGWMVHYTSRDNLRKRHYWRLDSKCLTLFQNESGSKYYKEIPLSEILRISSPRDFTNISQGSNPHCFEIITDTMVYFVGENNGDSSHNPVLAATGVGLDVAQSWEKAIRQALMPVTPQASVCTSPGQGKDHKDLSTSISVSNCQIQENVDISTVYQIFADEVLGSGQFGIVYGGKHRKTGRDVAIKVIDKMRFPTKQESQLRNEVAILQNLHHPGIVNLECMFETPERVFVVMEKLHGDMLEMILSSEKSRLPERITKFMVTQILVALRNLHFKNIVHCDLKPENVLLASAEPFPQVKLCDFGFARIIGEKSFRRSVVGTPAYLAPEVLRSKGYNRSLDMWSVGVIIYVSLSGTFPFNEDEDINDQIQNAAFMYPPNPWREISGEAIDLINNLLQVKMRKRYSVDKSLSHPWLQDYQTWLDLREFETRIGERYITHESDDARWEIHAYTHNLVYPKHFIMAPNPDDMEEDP
The note with it: at 0.1 µM.

In experiment [13] the target is T4, Serine/threonine-protein kinase D3 (Homo sapiens). The note with it: at 1 µM.
Experiment [14] deals with T5, cGMP-dependent protein kinase 1 (Homo sapiens) (UniProt Q13976).
T5 sequence (whole entry): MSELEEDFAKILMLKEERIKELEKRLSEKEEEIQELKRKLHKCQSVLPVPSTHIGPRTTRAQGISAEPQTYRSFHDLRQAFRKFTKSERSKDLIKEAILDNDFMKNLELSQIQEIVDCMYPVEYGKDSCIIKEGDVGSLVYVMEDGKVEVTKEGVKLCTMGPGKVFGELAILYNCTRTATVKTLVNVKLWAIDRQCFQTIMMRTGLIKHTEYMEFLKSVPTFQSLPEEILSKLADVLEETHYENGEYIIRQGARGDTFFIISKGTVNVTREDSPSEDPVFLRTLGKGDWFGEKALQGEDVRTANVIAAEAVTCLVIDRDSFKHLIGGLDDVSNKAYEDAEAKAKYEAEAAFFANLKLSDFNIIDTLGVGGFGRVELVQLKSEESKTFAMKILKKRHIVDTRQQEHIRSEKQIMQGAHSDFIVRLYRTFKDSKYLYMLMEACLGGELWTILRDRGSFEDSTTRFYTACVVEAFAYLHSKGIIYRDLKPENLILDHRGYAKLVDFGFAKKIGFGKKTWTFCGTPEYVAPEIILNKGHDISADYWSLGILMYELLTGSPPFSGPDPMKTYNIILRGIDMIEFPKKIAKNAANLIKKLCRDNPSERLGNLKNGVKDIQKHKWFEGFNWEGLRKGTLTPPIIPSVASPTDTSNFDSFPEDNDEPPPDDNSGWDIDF
The note with it: at 0.1 µM.

For experiment [15], the target named is T5, cGMP-dependent protein kinase 1 (Homo sapiens). The note with it: at 1 µM.
Experiment [16] deals with T6, cGMP-dependent protein kinase 2 (Homo sapiens) (UniProt Q13237).
T6 sequence (whole entry): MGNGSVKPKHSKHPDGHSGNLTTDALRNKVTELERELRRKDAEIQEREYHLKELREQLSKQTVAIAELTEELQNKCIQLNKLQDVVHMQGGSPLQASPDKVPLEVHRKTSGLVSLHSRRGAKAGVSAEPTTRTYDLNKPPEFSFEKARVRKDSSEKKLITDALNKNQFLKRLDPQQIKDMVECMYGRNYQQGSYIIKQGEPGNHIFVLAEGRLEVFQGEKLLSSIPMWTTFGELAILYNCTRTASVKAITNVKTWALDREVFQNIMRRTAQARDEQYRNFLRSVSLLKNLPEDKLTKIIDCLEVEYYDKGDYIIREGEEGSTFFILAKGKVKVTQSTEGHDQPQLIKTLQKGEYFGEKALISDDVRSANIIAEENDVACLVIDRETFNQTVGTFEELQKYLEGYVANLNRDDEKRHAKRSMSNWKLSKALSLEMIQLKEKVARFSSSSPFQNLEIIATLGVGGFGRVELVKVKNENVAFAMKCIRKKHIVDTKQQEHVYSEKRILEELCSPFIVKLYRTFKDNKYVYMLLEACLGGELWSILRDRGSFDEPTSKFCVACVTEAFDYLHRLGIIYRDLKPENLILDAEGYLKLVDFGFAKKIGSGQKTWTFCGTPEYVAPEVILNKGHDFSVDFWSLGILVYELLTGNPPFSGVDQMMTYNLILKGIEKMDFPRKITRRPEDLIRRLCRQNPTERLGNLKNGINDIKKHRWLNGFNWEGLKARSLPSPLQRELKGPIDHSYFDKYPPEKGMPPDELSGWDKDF
The note with it: at 0.1 µM.

Experiment [17] addresses T6, cGMP-dependent protein kinase 2 (Homo sapiens). The note with it: at 1 µM.
Experiment [18] addresses T7, cAMP-dependent protein kinase catalytic subunit PRKX (Homo sapiens) (UniProt P51817).
T7 sequence (whole entry): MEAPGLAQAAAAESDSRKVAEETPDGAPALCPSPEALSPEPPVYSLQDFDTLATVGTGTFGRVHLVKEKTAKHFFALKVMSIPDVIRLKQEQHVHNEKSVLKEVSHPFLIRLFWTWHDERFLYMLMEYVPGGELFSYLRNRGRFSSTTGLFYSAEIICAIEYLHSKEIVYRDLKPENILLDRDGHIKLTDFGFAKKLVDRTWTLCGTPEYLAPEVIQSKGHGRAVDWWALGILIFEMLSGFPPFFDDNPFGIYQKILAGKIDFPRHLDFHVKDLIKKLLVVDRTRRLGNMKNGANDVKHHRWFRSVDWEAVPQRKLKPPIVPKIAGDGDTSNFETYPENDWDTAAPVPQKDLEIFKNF
The settings on record: at 0.1 µM.

The target of experiment [19] is T7, cAMP-dependent protein kinase catalytic subunit PRKX (Homo sapiens). The note with it: at 1 µM.
Experiment [20] addresses Rho-associated protein kinase 1 (Homo sapiens) (UniProt Q13464). The note with it: at 0.1 µM.

Sequence of Protein kinase C beta type (Homo sapiens) (P05771 2-671 limits assumed): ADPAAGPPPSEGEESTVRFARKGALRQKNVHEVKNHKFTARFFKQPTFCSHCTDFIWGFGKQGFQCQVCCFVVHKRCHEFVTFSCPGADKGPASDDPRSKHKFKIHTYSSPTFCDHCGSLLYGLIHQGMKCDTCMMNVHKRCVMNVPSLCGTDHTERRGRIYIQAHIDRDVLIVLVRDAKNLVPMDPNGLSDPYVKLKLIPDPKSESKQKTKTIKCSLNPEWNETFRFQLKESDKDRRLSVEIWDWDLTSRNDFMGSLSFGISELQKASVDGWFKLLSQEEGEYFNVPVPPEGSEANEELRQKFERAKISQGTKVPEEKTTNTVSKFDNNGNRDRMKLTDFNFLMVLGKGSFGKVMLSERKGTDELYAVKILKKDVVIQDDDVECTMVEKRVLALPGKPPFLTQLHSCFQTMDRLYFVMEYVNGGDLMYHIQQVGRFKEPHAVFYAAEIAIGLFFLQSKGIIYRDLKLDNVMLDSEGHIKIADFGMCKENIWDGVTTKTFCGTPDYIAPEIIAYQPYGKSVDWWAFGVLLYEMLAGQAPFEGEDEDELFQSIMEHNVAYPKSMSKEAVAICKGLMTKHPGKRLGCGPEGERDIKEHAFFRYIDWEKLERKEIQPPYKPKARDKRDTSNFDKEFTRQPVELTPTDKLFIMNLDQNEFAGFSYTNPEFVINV
Sequence of Protein kinase C theta type (Homo sapiens) (Q04759 whole entry, looked up): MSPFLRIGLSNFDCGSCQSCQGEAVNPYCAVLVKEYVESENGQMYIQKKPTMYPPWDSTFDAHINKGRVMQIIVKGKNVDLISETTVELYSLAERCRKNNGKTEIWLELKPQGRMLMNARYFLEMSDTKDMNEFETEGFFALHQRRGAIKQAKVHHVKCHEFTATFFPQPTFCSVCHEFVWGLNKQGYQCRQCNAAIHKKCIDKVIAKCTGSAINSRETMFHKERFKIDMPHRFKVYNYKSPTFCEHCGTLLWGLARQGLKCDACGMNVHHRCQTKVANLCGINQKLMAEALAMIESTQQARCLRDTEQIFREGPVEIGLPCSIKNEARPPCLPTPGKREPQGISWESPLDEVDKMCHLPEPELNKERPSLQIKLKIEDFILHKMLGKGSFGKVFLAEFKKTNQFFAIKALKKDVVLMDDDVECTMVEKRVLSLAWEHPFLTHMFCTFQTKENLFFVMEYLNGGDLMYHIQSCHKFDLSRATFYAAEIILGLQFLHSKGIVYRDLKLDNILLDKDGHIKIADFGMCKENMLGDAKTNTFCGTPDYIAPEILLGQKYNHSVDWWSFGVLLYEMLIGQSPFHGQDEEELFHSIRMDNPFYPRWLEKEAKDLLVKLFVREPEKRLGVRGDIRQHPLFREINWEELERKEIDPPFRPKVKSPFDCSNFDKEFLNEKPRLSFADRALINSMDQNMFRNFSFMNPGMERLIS
Sequence of Rho-associated protein kinase 1 (Homo sapiens) (Q13464 2-1354 limits assumed): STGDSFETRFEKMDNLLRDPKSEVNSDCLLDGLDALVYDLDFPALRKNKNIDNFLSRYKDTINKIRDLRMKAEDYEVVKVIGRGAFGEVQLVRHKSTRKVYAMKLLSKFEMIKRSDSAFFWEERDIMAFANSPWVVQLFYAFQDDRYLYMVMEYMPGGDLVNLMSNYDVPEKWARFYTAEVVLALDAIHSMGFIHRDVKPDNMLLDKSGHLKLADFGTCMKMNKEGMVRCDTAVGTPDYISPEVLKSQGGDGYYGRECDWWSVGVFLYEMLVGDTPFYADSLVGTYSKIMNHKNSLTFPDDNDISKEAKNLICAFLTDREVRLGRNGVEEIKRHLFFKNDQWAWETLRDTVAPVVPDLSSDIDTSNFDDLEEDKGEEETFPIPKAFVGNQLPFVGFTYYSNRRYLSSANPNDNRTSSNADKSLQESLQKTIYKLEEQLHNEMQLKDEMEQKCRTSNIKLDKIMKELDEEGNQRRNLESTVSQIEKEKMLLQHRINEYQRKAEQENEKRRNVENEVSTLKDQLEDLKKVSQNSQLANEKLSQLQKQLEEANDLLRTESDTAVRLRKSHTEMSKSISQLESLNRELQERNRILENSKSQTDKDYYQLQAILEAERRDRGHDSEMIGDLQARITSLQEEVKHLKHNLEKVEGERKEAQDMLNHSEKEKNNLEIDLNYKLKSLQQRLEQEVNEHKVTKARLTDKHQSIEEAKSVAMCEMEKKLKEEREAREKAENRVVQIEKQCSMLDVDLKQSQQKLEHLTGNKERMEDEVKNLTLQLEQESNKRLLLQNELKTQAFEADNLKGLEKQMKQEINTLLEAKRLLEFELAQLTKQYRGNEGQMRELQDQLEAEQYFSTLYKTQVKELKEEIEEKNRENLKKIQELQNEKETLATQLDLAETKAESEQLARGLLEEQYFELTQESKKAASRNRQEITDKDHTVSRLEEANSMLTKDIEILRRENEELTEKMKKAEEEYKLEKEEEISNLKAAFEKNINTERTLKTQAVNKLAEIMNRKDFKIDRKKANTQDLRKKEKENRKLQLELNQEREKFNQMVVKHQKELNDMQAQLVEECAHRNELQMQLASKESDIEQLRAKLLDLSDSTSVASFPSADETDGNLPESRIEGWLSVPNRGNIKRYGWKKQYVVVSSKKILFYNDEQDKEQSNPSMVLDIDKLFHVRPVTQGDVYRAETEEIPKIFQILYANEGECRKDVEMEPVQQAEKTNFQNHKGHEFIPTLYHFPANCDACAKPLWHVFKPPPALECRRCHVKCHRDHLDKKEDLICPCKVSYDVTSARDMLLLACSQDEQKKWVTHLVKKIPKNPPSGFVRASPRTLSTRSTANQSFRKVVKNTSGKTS

As a reminder, the inhibition is the drop in the measured response relative to a control, in per cent. Turning to `O=C1NC(=O)C(c2cccc(Cl)c2)=C1Nc1ccc(Cl)c(C(=O)O)c1`, the inhibition came out at 4.28% in experiment [1]; 0.11% in experiment [2]; 0.87% in experiment [3]; 1.72% in experiment [4]; 3.51% in [5]; 1% in experiment [6]. Besides, the inhibition in experiment [7] is 1.2%; in [8], 2.5%; in experiment [9] it was 3.42%; in experiment [10], 3.1%; in experiment [11], 3.62%; in experiment [12] it was 2.22%. Further, the inhibition in [13] is 2.81%; in [14], 1.11%; in experiment [15], 2%; in [16], -0.19%; in experiment [17] it was 1.58%; in [18] it was 2.51%. The inhibition in experiment [19] was 2.74%; in experiment [20], -0.01%.
